Laboratory results taken from PubChem BioAssay AID463173 (ICCB-Longwood Screening Facility, Harvard Medical School, 2010).
Among all 52,000 compounds or so, about 4,300 (8.3%) were called active. Cut-off read from the data, not from the text of the source: active = survival mostly below about 52% (no sharp cut-off); inactive = mostly above about 56%. What follows is part of a selection rich in actives, with near analogues and random picks from the rest.

test system: DeltatarO mutant; experiment: S. aureus survival, RN4220 and DeltatarO strains – OD600, teichoic acid synthesis inhibitors, primary screen (AID 463173); conditions: S. aureus RN4220 wild type/DeltatarO growth, OD600, 18 h, hits give low values, screened at 18.75 µg/mL (by protocol)

Question: Which survival does the source give for `CCC(C#CCN1CCCCC1)(CC)OC(C)=O` here?
Answer: Its survival is 98% (inactive).

Question: `Cc1ncc(CO)c2c1Oc1nc(-c3ccc(F)cc3)nc(SCc3ccc(F)cc3Cl)c1C2` was tested. Which survival did it give?
Answer: Its survival is 58% (inactive).

Question: With `CCOc1ccc(C(=O)NCc2ccc3c(c2)CCN3C(=O)c2ccc(Cl)cc2)cc1` as the compound, how does the survival read?
Answer: Its survival is 91% (inactive).

Question: For `CC(C)NC(=O)c1ccc2c(c1)nnn2C`, which survival is on record?
Answer: Its survival is 78% (inactive).

Question: `COc1ccc(C)cc1NC(=O)C1CCN(S(=O)(=O)Cc2ccccc2)CC1` was tested. Which survival did it give?
Answer: The survival was 67% (inactive).

Question: `O=C(CSc1nnnn1C1CCCC1)NCc1cccs1` was tested. Which survival did it give?
Answer: Its survival is 103% (inactive).

Question: For `O=C(NCc1ccccc1Cl)C1CCCN(C(=O)c2cnn(-c3ccc(F)cc3)c2-n2cccc2)C1` (configuration not stated), which survival is on record?
Answer: Its survival is 67% (inactive).

Question: For `CCc1ccccc1NC(=O)N1CCN(c2cc(-c3noc(C)n3)ccc2C)CC1`, which survival is on record?
Answer: The survival was 134% (inactive).

Question: `CCN(CC)C(=O)Cn1c(C)c(C#N)c2ccccc21` was tested. Which survival did it give?
Answer: The survival was 96% (inactive).

Question: How did the survival turn out when `Cc1cccc(CNS(=O)(=O)c2ccc(-c3cnc(C4CC4)o3)cc2)c1` was run?
Answer: The survival was 52% (active).

Question: Which survival does the source give for `O=C(CSc1nnc2scc(-c3ccc(Cl)cc3)n12)Nc1cccc(C(F)(F)F)c1` here?
Answer: Its survival is 58% (inactive).

Question: With `CCC(=O)N1CCc2cc(CNC(=O)c3cccc(N(C)C)c3)ccc21` as the compound, how does the survival read?
Answer: Its survival is 84% (inactive).

Question: For `Cc1ccc(CNC(=O)c2cc3sc(Cl)cc3n2C)cc1`, which survival is on record?
Answer: Its survival is 80% (inactive).

Question: Which survival does the source give for `N#C/C(=C/c1ccc(O)cc1)c1nc(-c2ccc(-c3ccccc3)cc2)cs1` here?
Answer: The survival was 9% (active).

Question: With `Cc1ccc(Cl)cc1N1CCN(C(=O)CCCn2c(=O)[nH]c3ccc(Br)cc3c2=O)CC1` as the compound, how does the survival read?
Answer: Its survival is 29% (active).

Question: `COc1ccccc1Cn1c(CNS(=O)(=O)c2ccc(CC(C)C)cc2)nc2cccnc21` was tested. Which survival did it give?
Answer: Its survival is 95% (inactive).

Question: How did the survival turn out when `O=S1(=O)c2ccccc2N(Cc2ccccc2F)c2ccccc21` was run?
Answer: Its survival is 92% (inactive).

Question: For `CCC(C)NC(=O)CSc1nc(-c2ccc(F)cc2)cc(C(F)(F)F)n1` (configuration not stated), which survival is on record?
Answer: Its survival is 86% (inactive).

Question: How did the survival turn out when `CCOC(=O)c1c(C)[nH]c(C)c1S(=O)(=O)N(C)CC(=O)Nc1cc(Cl)ccc1OC` was run?
Answer: The survival was 117% (inactive).

Question: `O=C(c1cc2ccc3cccnc3c2[nH]1)N1CCN(c2ccc(Cl)cc2)CC1` was tested. Which survival did it give?
Answer: The survival was 84% (inactive).

Question: `CCOc1ccc(NC(=O)CSc2cn(CCNC(=O)c3ccccc3F)c3ccccc23)cc1` was tested. Which survival did it give?
Answer: Its survival is 71% (inactive).

Question: With `CN(C)c1ccc(C(C(=O)NCC2CCCO2)N(C(=O)Cn2nnc3ccccc32)c2ccc3c(c2)OCO3)cc1` (configuration not stated) as the compound, how does the survival read?
Answer: The survival was 90% (inactive).

Question: `CC(Sc1nc(-c2ccccc2)cc(C(F)(F)F)n1)C(=O)N1CCCC1` (configuration not stated) was tested. Which survival did it give?
Answer: Its survival is 101% (inactive).

Question: With `O=C(CN1C(=O)CSc2ccc(S(=O)(=O)N3CCCC3)cc21)NCc1ccccc1Cl` as the compound, how does the survival read?
Answer: The survival was 87% (inactive).

Question: How did the survival turn out when `Cc1ccc(O)c(NC(=O)c2cc(-c3ccc4c(c3)OCO4)on2)c1` was run?
Answer: The survival was 71% (inactive).

Question: Which survival does the source give for `CC(C)Oc1ccc(CNC(=O)c2cc3cccc4c3n2CC(C)S4)cc1` (configuration not stated) here?
Answer: Its survival is 91% (inactive).

Question: `CCC(=O)N1CCc2cc(Br)cc(S(=O)(=O)N3CCCC(C(=O)Nc4ccc(OC)cc4OC)C3)c21` (configuration not stated) was tested. Which survival did it give?
Answer: Its survival is 65% (inactive).

Question: With `O=S(=O)(c1ccc2nc(Nc3ccc(Br)cc3F)ccc2c1)N1CCCC1` as the compound, how does the survival read?
Answer: Its survival is 117% (inactive).

Question: Which survival does the source give for `COc1ccc(CCNC(=O)c2ccc3c(c2)nc2n3CCCCC2)cc1OC` here?
Answer: Its survival is 75% (inactive).

Question: Which survival does the source give for `O=C(Nc1ccc2nc(-c3ccccc3)[nH]c2c1)c1ccco1` here?
Answer: The survival was 1% (active).

Question: With `COc1ccc(Cn2nnnc2C(c2ccccn2)N2CCc3ccccc3C2)cc1` (configuration not stated) as the compound, how does the survival read?
Answer: Its survival is 74% (inactive).

Question: For `O=S(=O)(c1ccccc1)c1nc(-c2ccc(Cl)cc2Cl)oc1N1CCCCC1`, which survival is on record?
Answer: Its survival is 90% (inactive).

Question: Which survival does the source give for `CC(C)COc1ccc(C(=O)N(Cc2ccc(N(C)C)cc2)Cc2ccco2)cc1` here?
Answer: The survival was 71% (inactive).

Question: How did the survival turn out when `Cc1cccc(CSc2ncc(Cl)c(C(=O)Nc3nc4ccc(F)cc4s3)n2)c1` was run?
Answer: Its survival is 33% (active).

Question: `Cc1ccc(NC(=O)NCc2ccc3c(c2)CCN3C(=O)c2ccccc2)c(Cl)c1` was tested. Which survival did it give?
Answer: The survival was 82% (inactive).

Question: How did the survival turn out when `Cc1ccc(C(CC(=O)NCC2(c3ccccc3)CCCC2)c2ccccc2)c(O)c1` (configuration not stated) was run?
Answer: The survival was 101% (inactive).

Question: `CCc1nn2c(-c3ccco3)ccnc2c1-c1ccccc1` was tested. Which survival did it give?
Answer: Its survival is 84% (inactive).

Question: For `CCSc1nnc(CNc2ccc(F)cc2)n1CC1CCCO1` (configuration not stated), which survival is on record?
Answer: The survival was 91% (inactive).

Question: Which survival does the source give for `COc1ccc(-c2cc3nc(C)c(CCC(=O)Nc4cccc(C(F)(F)F)c4)c(C)n3n2)c(OC)c1` here?
Answer: The survival was 92% (inactive).

Question: Which survival does the source give for `CCCOc1ccc(-c2nc(N3CCC(C)CC3)c3ccccc3n2)cc1` here?
Answer: The survival was -1% (active).

Question: With `O=C(CCn1c(=O)c2cccn2c2ccc(F)cc21)NCCc1ccccc1Cl` as the compound, how does the survival read?
Answer: Its survival is 52% (inactive).

Question: For `COc1cc2ccccc2cc1C(=O)Nc1ccc2oc(-c3cccc(Cl)c3Cl)nc2c1`, which survival is on record?
Answer: Its survival is 56% (inactive).

Question: `Cc1cccc(N2CCN(C(=O)Cn3ncc4c3-c3ccccc3OC4)CC2)c1C` was tested. Which survival did it give?
Answer: The survival was 77% (inactive).

Question: Which survival does the source give for `Cc1ccc(N2C(=O)CSC23C(=O)N(CC(=O)NC2CCCCC2)c2ccccc23)cc1C` (configuration not stated) here?
Answer: Its survival is 94% (inactive).

Question: `CCN(CC)S(=O)(=O)c1nnc(NC(=O)c2ccc(C(C)C)cc2)s1` was tested. Which survival did it give?
Answer: The survival was 44% (active).

Question: Which survival does the source give for `Cc1ccc(CNC(=O)C2CCCN(S(=O)(=O)c3cn(C)cn3)C2)cc1` (configuration not stated) here?
Answer: The survival was 94% (inactive).

Question: How did the survival turn out when `COC(=O)c1ccc(NS(=O)(=O)c2c(C)nc3sccn3c2=O)cc1` was run?
Answer: Its survival is 72% (active).

Question: For `Cc1ccc(CCNC(=O)C2COc3ccccc3C2)cc1` (configuration not stated), which survival is on record?
Answer: The survival was 74% (inactive).

Question: For `CCOc1cc(C(=O)Nc2ccc(-c3nc4cc(Cl)ccc4o3)cc2)cc(OCC)c1OCC`, which survival is on record?
Answer: The survival was 67% (inactive).

Question: How did the survival turn out when `COc1cc(/C=C/c2nc(C#N)c(N3CCCCCC3)o2)cc(OC)c1OC` was run?
Answer: The survival was 85% (inactive).

Question: How did the survival turn out when `Cc1ccc(S(=O)(=O)Nc2nc3n(n2)C(c2ccc(Cl)cc2)C=C(c2ccccc2)N3)cc1` (configuration not stated) was run?
Answer: The survival was 2% (active).

Question: Which survival does the source give for `CCC(C)Nc1nc2c(c(=O)[nH]c(=O)n2C)n1Cc1ccc(F)cc1` (configuration not stated) here?
Answer: The survival was 73% (inactive).

Question: Which survival does the source give for `CC(=O)Nc1nonc1-c1nnc(SCC(=O)Nc2c(C)cccc2C)n1-c1ccccc1` here?
Answer: Its survival is 56% (inactive).

Question: Which survival does the source give for `Cc1ccc(NC(=O)CN2C(=O)c3ccccc3Sc3ccc(C(=O)N4CCOCC4)cc32)c(Cl)c1` here?
Answer: Its survival is -5% (active).

Question: `Cc1ccc(C2=Nc3ccccc3N(CC(=O)NCc3ccccc3Cl)C(=O)C2)cc1C` was tested. Which survival did it give?
Answer: The survival was 82% (inactive).

Question: Which survival does the source give for `CCCC(=O)Nc1cccc(-c2nc3cc(C)c(C)cc3o2)c1C` here?
Answer: Its survival is 57% (inactive).

Question: `COc1cccc(NC(=O)CSc2nnc(-c3cccs3)o2)c1` was tested. Which survival did it give?
Answer: The survival was 52% (inactive).
